33 compounds from PubChem BioAssay (NCATS) can be followed below.

Records with an inconclusive call do not appear. A call without a number means that no potency is given here. The source made the active and inactive calls. The call rests on the fitted dose curve; in most records, active means well fitted cell-killing curve with a large enough effect; inconclusive means small, poorly fitted or top-dose-only effect; inactive means flat fitted curve, though single readings scatter.

The nature of the assay: Cellular viability qHTS for adrenocortical cancer (ACC) cell line NCI-H295R (AID 1963990). Further: nearly all actives have a fitted effect of over 60% in size. As to conditions: CellTiter-Glo ATP luminescence, 48 h; series mostly up to 46.1 µM. An outline of the steps:
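IC50 and maximal efficacy derive from four-parameter logistic modelling of titration curves, with reads scaled between DMSO-only wells (0%) and doxorubicin hydrochloride (100% inhibition). Compounds spanned up to 46 uM over 48 h.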
(In general: qHTS replaces the single test concentration by a dilution series.)
Regarding `CN1CCN(c2ccc(C(=O)Nc3n[nH]c4ccc(Cc5cc(F)cc(F)c5)cc34)c(NC3CCOCC3)c2)CC1`, the Potency is 7.08 µM (active).

In the case of `O=C(O)c1ccc2c(c1)nc(Nc1cccc(Cl)c1)c1ccncc12`, the Potency was 2.51 µM (active).

`CN1C2CCC1CC(OC(=O)C(CO)c1ccccc1)C2` (stereo not drawn): the Potency result is “inactive”.

As to `CCCCS(=N)(=O)CCC(N)C(=O)O` (stereo not drawn), the Potency result was “inactive”.

`O=C1NC(=O)C(c2cnc3ccccn23)=C1c1cn2c3c(cccc13)CN(C(=O)N1CCOCC1)CC2`: the Potency result is “inactive”.

With `CO[C@@H]1C(N(C)C(=O)c2ccccc2)C[C@H]2O[C@]1(C)n1c3ccccc3c3c4c(c5c6ccccc6n2c5c31)C(=O)NC4=O` (stereo partly drawn), the Potency result was “inactive”.

Take `CC(C)(C)c1cc(C(C)(C)C)c(NC(=O)c2c[nH]c3ccccc3c2=O)cc1O`: the Potency was 7.08 µM (active).

For `CC(C)c1cc(-c2n[nH]c(=O)n2-c2ccc3c(ccn3C)c2)c(O)cc1O`, the Potency is 0.0126 µM (active).

`Cc1ccc(C(=O)Nc2cccc(C(F)(F)F)c2)cc1-c1ccc2nc(NCCN3CCOCC3)ncc2c1`: the Potency is 22.4 µM (active).

For the compound `COc1ccc(-c2oc3c(CC=C(C)C)c(O)cc(O)c3c(=O)c2O)cc1`, the Potency result is “inactive”.

In the case of `Cc1ccc(F)c(NC(=O)Nc2ccc(-c3cccc4[nH]nc(N)c34)cc2)c1`, the Potency is 15.8 µM (active).

Regarding `COCCCOc1cc(C[C@@H](C[C@H](N)[C@@H](O)C[C@H](C(=O)NCC(C)(C)C(N)=O)C(C)C)C(C)C)ccc1OC`, the Potency entry is “inactive”.

Turning to `Clc1ccccc1C(c1ccccc1)(c1ccccc1)n1ccnc1`, the Potency was 23.1 µM (active).

Take `C=CC(=O)Nc1ccc2ncnc(Nc3ccc(OCc4cccc(F)c4)c(Cl)c3)c2c1`: the Potency was 6.31 µM (active).

For the compound `O=c1c(O)c(-c2ccc(O)c(O)c2)oc2cc(O)cc(O)c12`, the Potency entry was “inactive”.

Take `CCCc1cc(C(N)=S)ccn1`: the Potency entry is “inactive”.

As to `CC(=O)Nc1ccc([C@H](C)C(=O)Nc2ncc(C(C)C)s2)cc1`, the Potency is 3.55 µM (active).

Take `Nc1nc(Nc2ccc(S(N)(=O)=O)cc2)nn1C(=O)c1c(F)cccc1F`: the Potency is 15.8 µM (active).

For `CC(C)C[C@H](NC(=O)CNC(=O)c1cc(Cl)ccc1Cl)B1OC(=O)CC(CC(=O)O)(C(=O)O)O1` (stereo partly drawn), the Potency was 0.355 µM (active).

On to `CNC(=O)c1ccc2c(C(=Nc3cccc(CN(C)C)c3)c3ccccc3)c(O)[nH]c2c1`, for which the Potency is 22.4 µM (active).

Regarding `O=C(c1ccc(F)cc1)N1CCC[C@H](c2nc(-c3ccc(F)cc3)no2)C1`, the Potency entry was “inactive”.

`COc1c2occc2cc2ccc(=O)oc12`: the Potency entry is “inactive”.

Consider `COc1ccc(-n2nc(C(N)=O)c3c2C(=O)N(c2ccc(N4CCCCC4=O)cc2)CC3)cc1`, for which the Potency entry is “inactive”.

With `Cc1cc2c(F)c(Oc3ncnn4cc(OC[C@@H](C)O)c(C)c34)ccc2[nH]1`, the Potency entry was “inactive”.

In the case of `O=C(O)CCNC(=O)c1ccc(N=Nc2ccc(O)c(C(=O)O)c2)cc1`, the Potency entry was “inactive”.

In the case of `CNC(=O)[C@H](Cc1ccccc1)NC(=O)[C@H](CC(C)C)[C@H](CSc1cccs1)C(=O)NO`, the Potency result is “inactive”.

On to `N#Cc1ccnc(Nc2cc(C3CCN(C4COC4)CC3)cc(N3CCC(F)(F)C3)n2)c1`, for which the Potency was 10 µM (active).

`O=C1CCCC2=C1C(c1[nH]ncc1Cl)N=C(Nc1nc3ccccc3o1)N2` (stereo not drawn): the Potency result is “inactive”.

As for `CCN1CCN(c2ccc(Nc3cc(N(C)C(=O)Nc4c(Cl)c(OC)cc(OC)c4Cl)ncn3)cc2)CC1`, the Potency result is “inactive”.

Regarding `Cc1nc(Nc2n[nH]c3c2CN(C(=O)N[C@H](CN(C)C)c2ccccc2)C3(C)C)c2sccc2n1`, the Potency was 28.2 µM (active).

Consider `CC(=O)CC(c1ccccc1)c1c(O)c2ccccc2oc1=O` (stereo not drawn), for which the Potency entry is “inactive”.

In the case of `CCc1ccc(C(=O)Nc2cc(CN3CCN(C)CC3)cc(C(F)(F)F)c2)cc1C#Cc1cnc2ccnn2c1`, the Potency was 7.94 µM (active).

`N#CC1(c2ccc(NC(=O)c3cccnc3NCc3ccncc3)cc2)CCCC1`: the Potency result is “inactive”.
